{
  "source": "PubChem BioAssay (NCATS)",
  "note": "Records with an inconclusive call do not appear. Calls of active or inactive are those of the source. Calls come from the whole dose curve; as a rule, active = well fitted curve in the direction sought with a large enough effect; inconclusive = small, poorly fitted or top-dose-only effect, or another doubt; inactive = no such curve, though single readings can be large; an effect the other way counts as inactive or inconclusive. *1 amine or outer side, *2 acyl side, *3 side chain or, on linkers, in order; H or OH if unused. Where a SMILES comes first, the peptide text is derived from it. Bridges are numbered along the chain shown (N, C = ends). Roman numbers before positions name the chains, in order. [ ]: non-standard residue; d: D form. ξ: configuration not given here. Actinocin(9to1) = Cc1c2oc3c(C)ccc(C(=O)[*:1])c3nc-2c(C(=O)[*:2])c(N)c1=O; ξNMeV = CNC(C(=O)O)C(C)C; ξV = CC(C)C(N)C(=O)O; Sar = CNCC(=O)O",
  "data": [
    {"molecular_target": "Tyrosine-protein kinase Yes (Homo sapiens) (UniProt P07947)", "sequence (P07947 whole entry, looked up)": "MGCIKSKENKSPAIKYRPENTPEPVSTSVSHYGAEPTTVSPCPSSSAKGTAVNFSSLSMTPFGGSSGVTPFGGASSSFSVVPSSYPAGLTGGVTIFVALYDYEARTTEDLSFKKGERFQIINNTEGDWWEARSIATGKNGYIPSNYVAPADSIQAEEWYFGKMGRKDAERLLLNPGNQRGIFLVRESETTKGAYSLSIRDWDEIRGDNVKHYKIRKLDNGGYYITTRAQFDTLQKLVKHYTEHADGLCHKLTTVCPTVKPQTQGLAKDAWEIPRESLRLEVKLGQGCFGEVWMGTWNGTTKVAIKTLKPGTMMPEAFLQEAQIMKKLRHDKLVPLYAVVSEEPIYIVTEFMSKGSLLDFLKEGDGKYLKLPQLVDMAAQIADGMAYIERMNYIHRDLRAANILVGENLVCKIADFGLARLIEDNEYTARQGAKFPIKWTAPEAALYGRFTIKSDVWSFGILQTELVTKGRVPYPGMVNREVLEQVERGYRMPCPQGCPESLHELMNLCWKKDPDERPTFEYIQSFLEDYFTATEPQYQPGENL", "assay": "qHTS for small molecule inhibitors of Yes1 kinase: Primary Screen (AID 686947); note: nearly all actives have a fitted effect of over 60% in size; note: potency is the fitted concentration of half-maximal effect;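 for activity change, negative = inhibition: plate controls were DMSO with enzyme for no effect and no-enzyme DMSO wells for full effect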", "conditions": "Yes1 kinase biochemical qHTS inhibition; series mostly up to 76.9 µM; activity change, negative = inhibition: at the top concentration", "summary_of_the_method": "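ADP-Glo luminescence reports ADP formed by 4 nM Yes1 phosphorylating poly(E4Y) (0.3 mg/mL) with 0.1 mM ATP for 60 min at room temperature, following 20 min compound preincubation; normalised between DMSO wells with and without enzyme.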", "values": [
      {"smiles": "NC(=O)Nc1cc(-c2ccc(CN3CCOCC3)c(F)c2)sc1C(=O)N[C@H]1CCCNC1", "Potency": "0.2 nM (active)"},
      {"smiles": "CC[C@@H](C(=O)O)C1CC[C@H](C)C([C@@H](C)[C@H](O)[C@H](C)C(=O)[C@H](CC)C2O[C@]3(C=C[C@@H](O)[C@]4(CC[C@@](C)(C5CC[C@](O)(CC)[C@H](C)O5)O4)O3)[C@H](C)C[C@@H]2C)O1", "note": "(stereo partly specified)", "activity change, negative = inhibition": "2.4% (inactive)"},
      {"smiles": "CCC1(Cc2ccc(N)cc2)CCC(=O)NC1=O", "note": "(stereo unspecified)", "activity change, negative = inhibition": "24.8% [at 154 µM] (inactive)"},
      {"smiles": "CC(NC(=O)Cc1cc(F)cc(F)c1)C(=O)NC(C(=O)OC(C)(C)C)c1ccccc1", "note": "(stereo unspecified)", "activity change, negative = inhibition": "18.2% (inactive)"},
      {"smiles": "Cc1c2oc3c(C)ccc(C(=O)N[C@@H]4C(=O)NC(C(C)C)C(=O)N5CCC[C@H]5C(=O)N(C)CC(=O)N(C)C(C(C)C)C(=O)O[C@@H]4C)c3nc-2c(C(=O)N[C@@H]2C(=O)NC(C(C)C)C(=O)N3CCC[C@H]3C(=O)N(C)CC(=O)N(C)C(C(C)C)C(=O)O[C@@H]2C)c(N)c1=O", "note": "(stereo partly specified) (I: T[ξV]P[Sar][ξNMeV] / II: T[ξV]P[Sar][ξNMeV]; ester I:1-I:C, II:1-II:C; linker I:N-II:N via Actinocin(9to1))", "activity change, negative = inhibition": "6.25% (inactive)"},
      {"smiles": "CCC1(O)CC2CN(CCc3c([nH]c4ccccc34)[C@@](C(=O)OC)(c3cc4c(cc3OC)N(C=O)[C@H]3[C@](O)(C(=O)OC)[C@H](OC(C)=O)[C@]5(CC)C=CCN6CC[C@]43[C@@H]65)C2)C1", "note": "(stereo partly specified)", "activity change, negative = inhibition": "13.3% (inactive)"},
      {"smiles": "O=c1cc(C2=CC=CC3Sc4ccccc4SC23)oc(N2CCOCC2)c1", "note": "(stereo unspecified)", "activity change, negative = inhibition": "4.3% (inactive)"},
      {"smiles": "CNC1CCN(C(Cc2cccc(-c3ccncc3)c2)C(=O)c2sc3c(F)ccc(F)c3c2Cl)CC1", "note": "(stereo unspecified)", "activity change, negative = inhibition": "-0.885% (inactive)"},
      {"smiles": "CN(NC(=O)CC(=O)NN(C)C(=S)c1ccccc1)C(=S)c1ccccc1", "activity change, negative = inhibition": "14.5% (inactive)"},
      {"smiles": "O=C(O)CC/C=C\\CC[C@H]1[C@@H](N2CCCCC2)[C@@H](O)C[C@@H]1OCc1ccc(-c2ccccc2)cc1", "activity change, negative = inhibition": "25.6% (inactive)"},
      {"smiles": "CCCCCCCCCCCCCCCCCCOP(=O)([O-])OC1CC[N+](C)(C)CC1", "activity change, negative = inhibition": "5.86% [at 47.8 µM] (inactive)"},
      {"smiles": "COC(=O)C1=C(C)NC(C)=C(C(=O)OCCCN2CCC(c3ccccc3)(c3ccccc3)CC2)[C@H]1c1cccc([N+](=O)[O-])c1", "activity change, negative = inhibition": "-6.74% (inactive)"}
    ]},
    {"test_system": "not listed separately", "assay": "qHTS for small molecule inhibitors of Yes1 kinase: Counter Assay (AID 686950);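 note: no kinase present so only ADP-Glo detection of a fixed ADP amount is tested; luminescence from ADP-Glo reporting ADP in a fixed ATP and ADP mixture; 0% = DMSO wells with ATP plus ADP and -100% = ATP-only wells without ADP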", "conditions": "series mostly up to 76.9 µM; activity change, negative = inhibition: at the top concentration", "summary_of_the_method": "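Measuring interference with ADP-Glo, the assay ran 60 min at room temperature on an ATP/ADP mix lacking enzyme. Values were normalized to ATP-plus-ADP (maximum) and ATP-only (minimum) DMSO controls.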", "values": [
      {"smiles": "NC(=O)Nc1cc(-c2ccc(CN3CCOCC3)c(F)c2)sc1C(=O)N[C@H]1CCCNC1", "activity change, negative = inhibition": "-0.9% (inactive)"},
      {"smiles": "CC[C@@H](C(=O)O)C1CC[C@H](C)C([C@@H](C)[C@H](O)[C@H](C)C(=O)[C@H](CC)C2O[C@]3(C=C[C@@H](O)[C@]4(CC[C@@](C)(C5CC[C@](O)(CC)[C@H](C)O5)O4)O3)[C@H](C)C[C@@H]2C)O1", "note": "(stereo partly specified)", "activity change, negative = inhibition": "4.56% (inactive)"},
      {"smiles": "CCC1(Cc2ccc(N)cc2)CCC(=O)NC1=O", "note": "(stereo unspecified)", "activity change, negative = inhibition": "-0.931% [at 154 µM] (inactive)"},
      {"smiles": "CC(NC(=O)Cc1cc(F)cc(F)c1)C(=O)NC(C(=O)OC(C)(C)C)c1ccccc1", "note": "(stereo unspecified)", "activity change, negative = inhibition": "6.14% (inactive)"},
      {"smiles": "Cc1c2oc3c(C)ccc(C(=O)N[C@@H]4C(=O)NC(C(C)C)C(=O)N5CCC[C@H]5C(=O)N(C)CC(=O)N(C)C(C(C)C)C(=O)O[C@@H]4C)c3nc-2c(C(=O)N[C@@H]2C(=O)NC(C(C)C)C(=O)N3CCC[C@H]3C(=O)N(C)CC(=O)N(C)C(C(C)C)C(=O)O[C@@H]2C)c(N)c1=O", "note": "(stereo partly specified) (I: T[ξV]P[Sar][ξNMeV] / II: T[ξV]P[Sar][ξNMeV]; ester I:1-I:C, II:1-II:C; linker I:N-II:N via Actinocin(9to1))", "activity change, negative = inhibition": "4.27% (inactive)"},
      {"smiles": "CCC1(O)CC2CN(CCc3c([nH]c4ccccc34)[C@@](C(=O)OC)(c3cc4c(cc3OC)N(C=O)[C@H]3[C@](O)(C(=O)OC)[C@H](OC(C)=O)[C@]5(CC)C=CCN6CC[C@]43[C@@H]65)C2)C1", "note": "(stereo partly specified)", "activity change, negative = inhibition": "-2.51% (inactive)"},
      {"smiles": "O=c1cc(C2=CC=CC3Sc4ccccc4SC23)oc(N2CCOCC2)c1", "note": "(stereo unspecified)", "activity change, negative = inhibition": "1.08% (inactive)"},
      {"smiles": "C[C@@H]1CCN(C(=O)CC#N)C[C@@H]1N(C)c1ncnc2[nH]ccc12", "activity change, negative = inhibition": "-7.62% (inactive)"},
      {"smiles": "Cc1nnc(C(C)C)n1C1CC2CCC(C1)N2CC[C@H](NC(=O)C1CCC(F)(F)CC1)c1ccccc1", "note": "(stereo partly specified)", "activity change, negative = inhibition": "-1.95% (inactive)"},
      {"smiles": "CNC1CCN(C(Cc2cccc(-c3ccncc3)c2)C(=O)c2sc3c(F)ccc(F)c3c2Cl)CC1", "note": "(stereo unspecified)", "activity change, negative = inhibition": "3.95% (inactive)"},
      {"smiles": "CN(NC(=O)CC(=O)NN(C)C(=S)c1ccccc1)C(=S)c1ccccc1", "activity change, negative = inhibition": "5.37% (inactive)"},
      {"smiles": "O=C(O)CC/C=C\\CC[C@H]1[C@@H](N2CCCCC2)[C@@H](O)C[C@@H]1OCc1ccc(-c2ccccc2)cc1", "activity change, negative = inhibition": "0.782% (inactive)"},
      {"smiles": "CCCCCCCCCCCCCCCCCCOP(=O)([O-])OC1CC[N+](C)(C)CC1", "activity change, negative = inhibition": "-0.4% [at 47.8 µM] (inactive)"},
      {"smiles": "COC(=O)C1=C(C)NC(C)=C(C(=O)OCCCN2CCC(c3ccccc3)(c3ccccc3)CC2)[C@H]1c1cccc([N+](=O)[O-])c1", "activity change, negative = inhibition": "3.38% (inactive)"}
    ]}
  ]
}
